PubChem BioAssay (NCI)
Compounds without any hit were thinned out: in the full panel of roughly 83,000, 20% have a hit.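 Plates (96-well) were seeded with cells, treated with compound at one concentration, and incubated for 48 hours before percent growth was determined.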 A number with no mark means an inactive call. Calls of active or inactive are those of the source. The calls were made as follows: active = growth percent below 10; inactive = the rest.

How the values were obtained:
Assay in all cases: NCI-60 one-dose screen, 48 h (100 = growth as untreated, 0 = no growth, -100 = all killed)
NCI-H23 lung = settings: 10 µM unless noted
NCI-H322M lung = settings: 10 µM unless noted
HOP-62 NSCLC = settings: 10 µM unless noted
NCI-H460 lung = settings: 10 µM unless noted
HOP-92 NSCLC = settings: 10 µM unless noted
NCI-H522 lung = settings: 10 µM unless noted
A549/ATCC NSCLC = settings: 10 µM unless noted
786-0 renal = settings: 10 µM unless noted
COLO 205 colon = settings: 10 µM unless noted
DU-145 prostate = settings: 10 µM unless noted
K-562 leukemia = settings: 10 µM unless noted
MALME-3M melanoma = settings: 10 µM unless noted
RXF 393 renal = settings: 10 µM unless noted
SF-268 CNS = settings: 10 µM unless noted
SF-295 CNS = settings: 10 µM unless noted
SF-539 CNS = settings: 10 µM unless noted
UACC-257 melanoma = settings: 10 µM
M14 melanoma = settings: 10 µM unless noted
MDA-MB-231 breast = settings: 10 µM unless noted
NCI-H226 lung = settings: 10 µM unless noted

| Compound | growth (NCI-H23 lung) | growth (NCI-H322M lung) [%] | growth (HOP-62 NSCLC) | growth (NCI-H460 lung) | growth (HOP-92 NSCLC) | growth (NCI-H522 lung) | growth (A549/ATCC NSCLC) | growth (786-0 renal) | growth (COLO 205 colon) [%] | growth (DU-145 prostate) | growth (K-562 leukemia) | growth (MALME-3M melanoma) [%] | growth (RXF 393 renal) | growth (SF-268 CNS) | growth (SF-295 CNS) | growth (SF-539 CNS) | growth (UACC-257 melanoma) | growth (M14 melanoma) [%] | growth (MDA-MB-231 breast) [%] | growth (NCI-H226 lung) [%] |
| --- | --- | --- | --- | --- | --- | --- | --- | --- | --- | --- | --- | --- | --- | --- | --- | --- | --- | --- | --- | --- |
| COc1cc(NS(C)(=O)=O)ccc1Nc1c2ccc([N+](=O)[O-])cc2nc2c(C)cccc12 | -0.0901% (active) | 39.6 | -2.67% (active) | -25.4% (active) | -23.8% (active) | -25.8% (active) | -35.8% (active) | -3.37% (active) | 25.3 | -13.1% (active) | 4.57% (active) | 14.4 | 10.4% | 7.28% (active) | -43.7% (active) | -13.7% (active) | 2.11% (active) | 22.6 |  |  |
| COc1cc(-c2nc(-c3nc4ccccc4[nH]3)cc3c2[nH]c2ccccc23)cc(OC)c1OC | 41.3% | 73.8 | 45.1% | 30% | 9.1% (active) | 57.2% | 22.5% | 82.6% | 26.9 | 53.8% | 31.9% | 32.7 | 70.6% | 47.8% | 1.13% (active) | 68.4% | 41.7% | 23.4 | 61.3 |  |
| O=C(O)Cc1ccc2c(c1)Cc1cccnc1O2 | 98.9% | 109 | 106% | 105% | 112% | 95.7% | 96.1% | 98% | 111 | 107% | 114% | 98.5 | 91.2% | 103% | 108% | 99.7% | 106% | 103 | 111 |  |
| O=C1c2ccccc2C(=O)c2c1oc1oc3c(c(=O)c21)c(=O)n(-c1ccccc1)c1ccccc31 | 38.2% | 63.5 | 36.1% | 33.6% | 80% | 19.4% | 37.7% | 97.9% | 92.7 | 94.4% | 26.8% | 42 | -14.1% (active) | 34.3% | 18.4% | -5.45% (active) | 101% | 44.7 | 97.3 |  |
| NC(CC(N)C(=O)O)C(=O)O (stereo unspecified) | 107% | 103 | 117% | 108% | 115% | 79.7% | 99.4% | 105% | 115 | 115% | 91.8% | 104 | 89.6% | 109% | 101% | 97.9% | 95.2% | 104 | 103 |  |
| Nc1nc(Cl)c2c(ncn2Cc2ccc(CCl)cc2)n1 | 94% | 94.9 | 120% | 93.8% | 54.9% | 76.1% | 83.4% | 103% | 106 | 86.5% | 117% | 94.6 |  | 91.1% | 52.8% | 82.5% |  | 97.2 | 88.2 |  |
| CCN1C(=O)N(CC)C2Nn3c(s/c(=C\c4cccc(F)c4)c3=O)=NC21 (stereo unspecified) | 62.7% | 96.6 | 68.1% | 53.9% | 49.1% | 64.4% | 72.5% | 77.5% | 70.7 | 59.1% | 26.8% | 72.3 |  | 76.1% | 61.1% | 68.3% |  | 89.6 | 66.5 |  |
| O=C(Nc1cccc(C(F)(F)F)c1)Nc1ccc(OCc2nnc(-c3ccccc3)o2)c(F)c1 |  | 61.6 | 56.1% | 6.12% (active) | -8.2% (active) | 1.68% (active) | 29.9% | 60.4% | 32.6 | 31.9% | 22.1% | 53.7 |  | 58.7% | 17% | 27.8% | 70% | 40.9 | 42.9 | 56.3 |
